# Records with an inconclusive call do not appear. More than one record can exist for a structure, and the calls need not agree. The source made the active and inactive calls. Rule for the calls: active = hit-call score of the fitted dose curve at least 0.9, where 1 is the maximum; inconclusive = response in the unintended direction; inactive = score below 0.9.
# Test: ACEA_AR_agonist_AUC_viability: ACEA Biosciences xCELLigence Real-Time Cell Analysis on Androgen Receptor Agonism for Viability (AID 2283775);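 for AC50: viability read 80 hours after compound addition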
# Experimental: ACEA_AR_agonist is a cell-based, single-readout assay that uses 22Rv1, a human prostate cancer cell line, with measurements taken at 80 hours after chemical dosing in a 384-well plate, although TO5 and TO6 (mc0.srcf) used a 96-well plate. Differences in plate size can be ignored given data normalization.ACEA_AR_80hr is one of two assay component(s) measured or calculated from the ACEA_AR assay. It is designed to make measurements of real-time cell-growth kinetics, a form of growth reporter, as detected with electrical impedance signals by Real-Time Cell Electrode Sensor (RT-CES) technology.Data from the assay component ACEA_AR_AUC_viability was analyzed in the positive analysis fitting direction relative to DMSO as the negative control and baseline of activity. Using a type of growth reporter, loss-of-signal activity can be used to understand changes in the viability. Furthermore, this assay endpoint can be referred to as a secondary readout, because this assay has produced multiple assay endpoints where this one serves a viability function. To generalize the intended target to other relatable targets, this assay endpoint is annotated to the cell cycle intended target family, where the subfamily is cytotoxicity.
# The xCELLigence system Multi-E-Plate stations were used to measure the time-dependent response to chemicals. Each compound was tested in an eight-point, 1:4 serial dilution series starting at a maximum final concentration of 100 uM. A maximum starting concentration of 0.5% DMSO was present in the 100 uM chemical samples and was diluted along with the test article dilution series. The screen was performed in biological duplicate using two separate, 96-well, E-Plates 96 for each dilution series (n = 2). Positive controls (MG132 and testosterone) and a negative control (assay media) were tested in quadruplicate on each testing plate. Then, 0.5% and 0.125% DMSO were tested in duplicates in each plate to serve as solvent controls for the 2 highest concentrations of testing compounds: 100 uM and 25 uM. Reference compounds were tested with 8 concentrations with 1:5 serial dilutions. All screening was carried out by ACEA Biosciences, Inc. (San Diego, CA). 22Rv1 cells purchased from ATCC were maintained in media supplemented with 10% fetal bovine serum (FBS). Before screening, 22Rv1 cells were preconditioned in assay medium. Cells were then detached and seeded in E-Plates 96 in assay medium. After overnight monitoring of growth once every hour, compounds were added to […] cells and remained in the medium until the end of the experiment. Cellular responses were then recorded once every 5 min for the first 5 h, and once every hour for an additional 100 h.
Compound,outcome,AC50
ClC1(Cl)C2(Cl)C3(Cl)C4(Cl)C(Cl)(Cl)C5(Cl)C3(Cl)C1(Cl)C5(Cl)C24Cl (stereo not given),inactive,
CC(C)(OO)c1ccccc1,inactive,
O=C1C(Cl)=C(Cl)C(=O)c2ccccc21,inactive,
CCOP(=S)(OCC)SCSP(=S)(OCC)OCC,inactive,
Cc1ccccc1N,inactive,
BrCCBr,inactive,
CCC1(c2ccc(N)cc2)CCC(=O)NC1=O (stereo not given),inactive,
CCC(C)(C)c1ccc(O)c(C(C)(C)CC)c1,inactive,
COP(=O)(OC)OC,inactive,
C=CCc1ccc(OC)cc1,inactive,
c1cc[c]([Hg][c]2ccccc2)cc1,,26.6 µM (active)
[O-][Cl+2]([O-])O,inactive,
COc1cc(-c2ccc(N)c(OC)c2)ccc1N,,27.1 µM (active)
CC(C)(c1ccc(OCC2CO2)cc1)c1ccc(OCC2CO2)cc1 (stereo not given),inactive,
C=C(C)C#N,inactive,
C[C@H]1CCCC(=O)CCC/C=C/c2cc(O)cc(O)c2C(=O)O1,inactive,30.3 µM (active)
NC(=O)O,inactive,
O=c1[nH]c(=O)[nH]c(=O)[nH]1,inactive,
Cl/C=C\C[N+]12CN3CN(CN(C3)C1)C2,inactive,
CCCCOCCOC(C)=O,inactive,

Compound,outcome,AC50
Fc1ccc(C2(Cn3cncn3)OC2c2ccccc2Cl)cc1 (stereo not given),inactive,
O=C(Cc1ccccc1)c1ccccc1,inactive,
C[C@@H]1C[C@@H]([C@H](O)CC2CC(=O)NC(=O)C2)C(=O)[C@@H](C)C1,,2.1 µM (active)
CCC[CH2][Sn]([Cl])([Cl])[Cl],inactive,
COP(=O)(OC)O/C(=C\Cl)c1cc(Cl)c(Cl)cc1Cl,inactive,
N#CN=C(N)N,inactive,
CN(C)N=O,inactive,
CCC[CH2][Sn]([CH2]CCC)([CH2]CCC)[O]C(=O)c1ccccc1,,4.45 µM (active)
Clc1ccc(C2(Cn3cncn3)CC(Br)CO2)c(Cl)c1 (stereo not given),inactive,
CCN1CCC2(CC1)COc1cc3c(cc12)N(C(=O)c1ccc(-c2ccc(-c4nnc(C)o4)cc2C)cc1)CC3,,9.92 µM (active)
COP(=S)(OC)Oc1ccc(Sc2ccc(OP(=S)(OC)OC)cc2)cc1,inactive,
CCCCCCCCc1ccc(O)cc1,,29.8 µM (active)
CC(=O)C=C(C)C,inactive,
CC(C)(c1ccccc1)c1ccc(O)c(C(C)(C)c2ccccc2)c1,,10.1 µM (active)
O=C(Nc1ccc2[nH]ccc2c1)c1cc2cc(F)ccc2n1Cc1cccc(F)c1,,14.5 µM (active)
CC(C)C1CCC(Cc2ccc(Cl)cc2)C1(O)Cn1cncn1 (stereo not given),inactive,
O=C1C2(Cl)C3(Cl)C4(Cl)C(Cl)(Cl)C5(Cl)C3(Cl)C1(Cl)C5(Cl)C24Cl (stereo not given),,7.07 µM (active)
Cl/C=C/Cl,inactive,
CC1(C)Cc2cccc(O)c2O1,inactive,

# Source: PubChem BioAssay (EPA / NIEHS)
